Measured values published in PMC5540273 (PLoS ONE, 2017).

These compounds were tested on PIK3C2B. Details: concentration: 1 μM, replicates: in singlicate; n = 1.
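Note: KINOMEscan kinase panel screen.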

| Structure (SMILES) | %Inh [%] |
| --- | --- |
| COc1ccc(Nc2nccc(N3CCC(NS(=O)(=O)c4ccc(NC(C)=O)cc4)C3)n2)cc1 (stereo not shown) [GSK1379729] | 7 |
| CCn1c(-c2nonc2N)nc2ccccc21 [SB-693162/GW549034] | 0 |
| COc1cccc(-n2cnc3c(N)ncnc32)c1 [SKF-97416] | 0 |
| O=C(Nc1n[nH]c2nc(-c3ccccc3)c(Cl)cc12)C1CC1 [SB-734909] | 35 |
| Cc1nnc(-c2ccc3ncn(-c4ccc(S(C)=O)cc4)c3c2)o1 (stereo not shown) | 0 |
| CCC(=O)c1c(-c2ccccc2)c2cc(Cl)ccc2c(=O)n1Cc1cc(S(C)(=O)=O)n(CC(F)F)n1 | 0 |
| Cc1ccc(-c2ccc3c(ccc4sc5c(c43)NC[C@@H](C)N=C5N(C)C)n2)cn1 | 0 |
| Cc1nnc(-c2ccc(C)c(-c3ccc(C(=O)O)cc3)c2)o1 [GW608005] | 0 |
| Fc1cccc(CSc2nnc(-c3ccc4c(c3)CCO4)o2)c1 | 1 |
| O=C(NCCNc1ccnc(Nc2ccc(F)cc2)n1)Nc1ccc2c(c1)OCO2 [GSK1379882] | 7 |
| CN(C)c1cc(-c2ccc3c(N)n[nH]c3c2)nc(N)n1 [GSK2219329] | 0 |
| COc1cc2nccc(Nc3cccc(Oc4ccccc4)c3)c2cc1OC.Cl [GW284543] | 39 |
| COc1ccc(-n2cnc3c(N)ncnc32)cc1 [SKF-97236] | 0 |
| CCCNC(=O)Nc1ccc(Oc2ncnc3ccn(C)c23)cc1 | 19 |
| COc1ccc(-c2cc3c(C)nc(N)nc3n([C@H]3CC[C@H](O)CC3)c2=O)cn1 | 99.6 |
| COc1cc2ncn(-c3cc(OCCCc4ccccc4)c(C(N)=O)s3)c2cc1OC [GSK205189] | 8 |
| CCc1ccc(-c2ccc3c(c2)-c2nn(C)cc2S(=O)(=O)N3C)cc1 | 0 |
| Nc1n[nH]c2ncc(-c3ccccc3)cc12 [SB-517081] | 3 |
| COc1ccc(CNC(=O)NC2CCN(c3ccnc(Nc4ccc(F)cc4)n3)C2)cc1 (stereo not shown) [GSK1379706] | 0 |

| Structure (SMILES) | %Inh [%] |
| --- | --- |
| Cc1nn2c(=O)cc(N3CCOCC3)nc2n1Cc1cccc(Cl)c1Cl [GSK2342769] | 89 |
| Cn1c(=O)c(F)c(Nc2ccc(I)cc2F)c2c(=O)n(OC[C@H](O)CO)cnc21 | 0 |
| COC(=O)c1c(-c2ccccc2)c2cc(C)ccc2c(=O)n1Cc1ccccc1 | 0 |
| Nc1ncnc2c1ncn2-c1ccc(Cl)cc1 [AH2635] | 0 |
| COc1cccc(C2=C(N(C)c3ccccc3)C(=O)NC2=O)c1 [SB-334865] | 0 |
| COc1cc(Nc2nccc(N3CCC(NC(=O)C4COc5ccccc5O4)C3)n2)cc(OC)c1OC (stereo not shown) [GSK1379761] | 10 |
| COC(=O)c1c(-c2ccccc2)c2cc(Br)ccc2c(=O)n1Cc1ccc(NC(=O)CCC(=O)O)cc1 | 0 |
| Nc1ncnc2c1ncn2-c1cccc2ccccc12 [SKF-97184] | 7 |
| COc1ccc(-c2cc3c(C)nc(N)nc3n([C@H]3CC[C@H](OCCO)CC3)c2=O)cn1 | 98.1 |
| CCC(=O)c1c(-c2ccccc2)c2cc(Cl)ccc2c(=O)n1Cc1cc(S(C)(=O)=O)n(CC(N)=O)n1 | 0 |
| Nc1nc(N)c2nc(-c3ccccc3)[nH]c2n1 [SKF-12778] | 0 |
| FC(F)(F)c1ccc(-c2ncn(CCCN3CCOCC3)c2-c2ccncc2)cc1 [SB-217780] | 0 |
| COc1cc(OC)cc(-c2cc3cnc(N)nc3nc2NC(=O)NC(C)(C)C)c1 | 65 |
| O=C(Nc1ccc2c(c1)OCO2)NC1CCN(c2ccnc(NCc3ccc(F)cc3)n2)CC1 [GSK1379859] | 0 |
| O=C(NCc1cccs1)c1cc(C(=O)c2c(Cl)cccc2Cl)c[nH]1 [GW823670] | 0 |
| COc1cc2nccc(Nc3ccc(OCc4ccc(NC(C)=O)cc4)cc3)c2cc1OC.Cl [GW440135] | 17 |
| COc1cc2ncn(-c3cc(OCc4ccncc4Br)c(C(N)=O)s3)c2cc1OC [GW854278] | 54 |
| CCn1c(-c2ccoc2)nc2cnccc21 [SB-733887] | 6 |
